Screening results from PubChem BioAssay.
MITF TRPM1 inh – inhibitors of MITF-dependent TRPM1 promoter reporter, primary screen, cell-based, SK-MEL-5, single point, luciferase | inhibition, % at 12.5 µM | hit rate 0.83% among 330,000 | AID 488899, 2010 | SK-MEL-5 TRPM1 promoter luciferase, 24 h;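 active = mean inhibition across replicates of 60% or more, whatever share of single replicates reaches that level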
Shn3 inh set2 – reduction of Shn3 3'UTR firefly luciferase signal, primary screen, Schnurri-3 inhibitor project, cell-based, Clone20 osteoblasts, set 2; Clone20 osteoblast Shn3 3'UTR firefly luciferase, 24 h; inhibition, % at 12.5 µM; hit rate 0.52% among 360,000; AID 588674, 2011;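 active = mean inhibition of at least 75% with every replicate also reaching 75%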
TROY NFkB inh – inhibitors of TROY-driven NF-kB signaling, primary screen, Q293 LMP1-TROYcd cells, NF-kB luciferase, uHTS; AID 1347056, 2019; hit rate 0.98% among 360,000; inhibition, % at 10 µM; Q293 LMP1-TROYcd NF-kB luciferase reporter, 4 h;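 active = compounds whose plate-normalised and pattern-corrected inhibition of the luciferase reporter signal at the single screening dose is 50% or more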
TWEAK-Fn14 inh – inhibitors of TWEAK-Fn14 signaling, primary screen, luciferase reporter cells, uHTS; TWEAK-stimulated Fn14 reporter cells, luciferase luminescence, 8 h; AID 1159606, 2016; hit rate 2% among 360,000; inhibition, % at 10 µM; in the data active = inhibition above about 50%
Peg3 prom inh – Peg3 promoter-driven luciferase inhibitors, primary screen, cell-based, HeLa, luciferase luminescence | inhibition, % at 20 µM | HeLa PEG-Prom luciferase reporter, overnight | hit rate 1.7% among 360,000;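 active = inhibition of at least 50% at 20 µM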
LMP1 NFkB inh – EBV LMP1-driven NF-kappaB luciferase reporter inhibitors, primary screen, cell-based, luminescence, single point; AID 504558, 2011; hit rate 0.69% among 350,000; LMP1-induced NF-kappaB luciferase reporter cells; inhibition, % at 12.5 µM; in the data active = inhibition above about 41%
Numbers stand for hits; - = inactive; . = no result given. Compounds with a hit are over-represented: about 4.1% of the library has one in this group of screens.

SMILES	MITF TRPM1 inh	Shn3 inh set2	TROY NFkB inh	TWEAK-Fn14 inh	Peg3 prom inh	LMP1 NFkB inh
CCN1CCN(CCCNC(=O)c2ccc3c(c2)NC(=O)/C(=C\c2cccc(C)c2)S3)CC1	101.5	-	-	-	106.6	-
Cc1cccc(C2=N/C(=C\c3cccs3)C(=O)O2)c1	-	-	-	-	-	-
Cc1cc(C)c2cc3c(N)c(C(=O)N4CCOCC4)sc3nc2c1	-	-	-	-	-	-
Cc1cccc(C(=S)N2CCOCC2)n1	-	-	-	-	-	-
Cc1ccc2nc(NC(=O)CCCc3nc4ccccc4s3)sc2c1	-	-	-	-	-	-
C=CCSc1nc2ccccc2n1C(=O)/C=C/c1cc(OC)c(OC)c(OC)c1	87	97	-	57	98	81
Cc1nc(C(=O)O)cc2c1[nH]c1ccccc12	-	-	-	-	-	-
COc1ccccc1NC(=O)c1sc2ncn(Cc3cccc(C)c3)c(=O)c2c1C	-	-	-	-	-	-
CS(=O)(=O)c1ccc2nc(NC(=O)c3cccs3)sc2c1	-	-	-	69	-	-
NS(=O)(=O)c1ccc(NC(=O)c2ccc(S(=O)(=O)N3CCc4ccccc43)cc2)cc1	-	-	-	-	-	-
COc1ccc(N(C(=O)c2ccco2)C(C(=O)NC2CCCC2)c2cc(OC)c(OC)c(OC)c2)cc1 (centres undefined)	-	-	-	-	-	-
Cc1ccc(CC(=O)O/N=C(\N)c2ccccn2)cc1	-	-	-	-	-	-
CCN(CC)CCNC(=O)c1ccc(NC(=O)c2cccc(S(=O)(=O)N3CCc4ccccc43)c2)cc1	-	-	-	-	77	-
COc1ccc(C(=O)OCC(=O)NC2CCCCCC2)cc1OC	-	-	-	-	-	-
Cc1c(C(N)=O)cc([N+](=O)[O-])cc1[N+](=O)[O-]	-	-	-	-	-	-
Cc1nc2ccccc2n1CC(O)COc1ccc(Br)cc1 (centres undefined)	-	-	-	-	-	-
CCC(=O)Nc1ccc(N2CCN(C(=O)c3cccs3)CC2)cc1	-	-	-	-	-	-
CC1CC(C)(C)NC(=S)N1CCC(=O)NCc1ccc(Cl)cc1 (centres undefined)	-	-	-	-	-	-
CC(=O)NC(c1ccc(F)c(F)c1)c1nc(-c2ccc(C)c(C)c2)cs1 (centres undefined)	.	-	-	-	-	.
CCc1ccc(-c2nc(CSCC(=O)NCc3ccco3)c(C)o2)cc1	-	-	-	65	-	-
COc1ccccc1CNc1nc(NCc2cccc(OC)c2OC)c2sccc2n1	.	-	75	76	54	.
Cc1cc(-c2csc(NC(=O)c3ccc(=O)[nH]c3)n2)c(C)n1Cc1ccco1	-	-	-	58	-	-
CCN1CCCC1CNC(=O)c1ccc2c(c1)NC(=O)/C(=C\c1ccccc1Cl)S2 (centres undefined)	.	-	-	-	-	-
CCCCn1c(CCl)nc2cc(S(=O)(=O)N3CCOCC3)ccc21	-	-	-	-	58	-
Cc1cc(C)c2nc(NC(=O)c3ccco3)sc2c1	-	-	-	59	-	-
SMILES	MITF TRPM1 inh	Shn3 inh set2	TROY NFkB inh	TWEAK-Fn14 inh	Peg3 prom inh	LMP1 NFkB inh
CC(O)(c1ccc(F)c(F)c1)c1nc(-c2cccc(C(F)(F)F)c2)cs1 (centres undefined)	.	-	-	-	-	.
Cc1ccc(S(=O)(=O)N2CCN(Cc3nc4ccccc4[nH]3)CC2)cc1C	-	-	53	-	-	-
CCCNC(=O)c1cc(C2CCCCN2C(=O)c2ccc(OC)cc2)on1 (centres undefined)	.	-	-	-	-	.
CC(C)Cc1nnc(NC(=O)CC(=O)Nc2ccccc2C(=O)O)s1	-	-	-	51	-	-
C[C@H](NCc1c[nH]c2ccccc12)c1ccccc1	-	-	-	-	-	80.5
C#CCOCCOCCOCCNc1nc(N2CCN(C(=O)[C@H](C)n3cc(CCC(=O)O)nn3)CC2)nc(N2CCN(C(=O)[C@H](Cc3ccc(O)cc3)n3cc(CCO)nn3)CC2)n1	-	-	-	-	-	-
O=C(CCl)N1c2ccccc2Oc2ccc3ccccc3c21	88	-	73	69	-	-
COc1ccc2nc(NC(=O)CCNC(=O)c3ccco3)sc2c1	-	-	-	-	-	-
OC(COc1ccc(CNCCc2ccc(C(F)(F)F)cc2)cc1)CN1CCCCC1 (centres undefined)	94	-	-	-	104	-
S=C(NCCCc1cnc[nH]1)NCCCN(Cc1ccc(Cl)cc1)c1ccc(Br)cn1	.	-	-	-	94	.
CCOC(=O)NC(=O)CSc1nnc(C2CC2)n1Cc1ccco1	-	-	-	-	-	-
O=C1C(=C2CCCCC2)SC(=S)N1Cc1ccco1	-	-	-	-	-	44
c1ccc(-c2cc3c(-n4cccc4)ncnc3o2)cc1	-	-	-	-	-	-
Cc1nc2sc3c(=O)[nH]nnc3c2c(C)c1Br	-	-	-	-	-	-
C[C@@H]1CCCCO[C@@H](CN(C)CC2CCCCC2)[C@@H](C)CN([C@H](C)CO)C(=O)c2cc(NS(=O)(=O)c3ccc(Cl)cc3)ccc2O1	.	-	-	-	90	-
C=CCNc1sc(C(=O)c2ccc(C)cc2)c(N)c1C#N	-	-	-	-	-	-
c1ccc(-c2nnc(-c3ccccn3)nc2NC2CCCCC2)cc1	74	-	-	-	-	86
CC(Nc1nc(-c2ccc(F)cc2)cs1)c1nc2cc(Cl)c(N3CCCCC3)cc2n1CCCO (centres undefined)	-	-	-	-	-	-
CCn1c(=NC(=O)CS(=O)(=O)c2ccccc2)sc2cccc(OC)c21	-	87	-	-	-	-
CN(C)CCCN(C(=O)c1ccc(C(=O)c2ccccc2)cc1)c1nc2ccc(F)cc2s1	-	-	-	-	-	-
COc1ccc(C(=O)N=C2CCC(C#N)=C3c4cc(OC)c(OC)cc4CCN23)cc1	-	-	-	-	51	-
N=c1c2c(-c3ccccc3)c(-c3ccccc3)n(Cc3ccccc3)c2ncn1CCCn1ccnc1	94	-	-	-	106	-
CC(Oc1cc2oc(=O)c3c(c2cc1Cl)CCCC3)C(=O)NCCN1CCOCC1 (centres undefined)	-	-	-	-	-	-
O=C1NC(Cc2ccc(O)cc2)c2nc3ccc(Cl)cc3c(=O)n2-c2cc3ccccc3cc21 (centres undefined)	.	-	-	-	61	-
COc1ccc(NC(=O)CSc2nc(C3CC3)nc3ccccc23)c(OC)c1	-	-	-	-	-	-
CCN(CC)C(=O)CSc1nc(-c2ccc(C)cc2)nc2c1COC(C)(C)C2	-	-	58	58	-	-
CCCCC[C@H](O)/C=C/C1C(=O)C=C[C@H]1C/C=C\CCCC(=O)OC (some centres undefined)	64	-	-	59	95	-
CCOC(=O)Cn1c(=NC(=O)C2COc3ccccc3O2)sc2cc(S(N)(=O)=O)ccc21 (centres undefined)	-	-	-	-	-	-
O=C(Nc1ccc(Cl)c(Cl)c1)Nc1nnc(CC2=CCCCC2)s1	-	-	-	-	-	70.9
